A selection: hits, their analogues and other compounds. The true share with any hit is near 8%.
KB-3-1 tox: KB-3-1 parental cell cytotoxicity; KB-3-1 viability, CellTiter-Glo ATP luminescence, 72 h; Potency, µM (series often up to 46.1 µM), actives largely listed as cytotoxic; 400,000 tested, 1.4% active; further: nearly all actives have a fitted effect of over 60% in size
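72 h, 37 °C compound treatment of KB-3-1 parental cells; CellTiter-Glo added, 10 min, luminescence read. Data corrected against DMSO-only plates and normalized before curve fitting.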
MCF10A rereplic: DNA re-replication induction in MCF 10a cells. MCF 10A DNA re-replication, Hoechst nuclear intensity, 48 h. Potency, µM (series often up to 46.1 µM), actives largely listed as activators. 350,000 tested, 2.9% active; further: nearly all actives have a fitted effect of over 50% in size
SW480 rerep: inducers of DNA re-replication in SW480 colon cancer cells; SW480 DNA re-replication, Hoechst DNA content imaging, 48 h; Potency, µM (doses to about 46.1 µM), usual class: activators; 340,000 tested, 1.8% active; further: nearly all actives have a fitted effect of over 55% in size
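Cells (250 per well) received 23 nL compound or DMSO by pin tool and were kept 48 hr at 37 C, 5% CO2. Nuclei were then stained with Hoechst for 40 min and scanned for DNA content.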
HT1080NT lethal: kills 2HG-producing HT-1080-NT fibrosarcoma cells | 360,000 tested, 1.6% active | HT-1080-NT fibrosarcoma viability, CellTiter-Glo ATP luminescence, 48 h | AID 686970 | Potency, µM (titrated, usually from 46.1 µM), actives largely listed as cytotoxic;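 further: NT is the 2HG producing partner of a matched IDH1 knockdown line; nearly all actives have a fitted effect of over 55% in size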
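Compounds were tested in concentration-response format on HT-1080-NT cells for 48 hours at 37 degrees C. Cell viability came from CellTiter-Glo luminescence; curves were classified by r2, response magnitude and activity.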
HT1080 IDH1KD tx: toxicity to HT-1080 IDH1 knockdown cells (counter line). 360,000 tested, 2% active. AID 686971. Potency, µM (top dose mostly 46.1 µM), most hits filed as cytotoxic. HT-1080 IDH1 knockdown viability, ATP luminescence, 48 h
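After a 2 h attachment period, IDH1KD HT-1080 cells took pin-transferred compound for 48 h at 37 °C; ATP-based luminescence after 10 min room-temperature reagent incubation reported viability.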
KB-V1 cytotox: kills drug-selected multidrug resistant KB-V1 cells; 400,000 tested, 3.4% active; KB-V1 MDR cells viability, CellTiter-Glo, 72 h; Potency, µM (series often up to 46.1 µM), hits mostly cytotoxic; further: nearly all actives have a fitted effect of over 60% in size
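KB-V1 cells (P-gp-expressing MDR subline of KB-3-1) in phenol-red-free DMEM with 10% FBS were exposed to library compounds over a concentration series for 72 h at 37 degrees C. Viability read by CellTiter-Glo luminescence; concentration-effect curves fitted after normalization.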
A number is an active result; 0 = inactive; ? = inconclusive; - = no result given. The call rests on the fitted dose curve; in most records, active means well fitted curve in the direction sought with a large enough effect; inconclusive means small, poorly fitted or top-dose-only effect, or another doubt; inactive means no such curve, though single readings can be large; an effect the other way counts as inactive or inconclusive.

SMILES	KB-3-1 tox	MCF10A rereplic	SW480 rerep	HT1080NT lethal	HT1080 IDH1KD tx	KB-V1 cytotox
CN(C)/C=C/C(=O)c1cnc2n(c1=O)CCS2	0	0	0	0	0	0
Cc1ccccc1[C@H](NC1c2ccccc2C=Cc2ccccc21)P(=O)(c1ccccc1)c1ccccc1	?	-	-	15µM	13µM	?
O=C(COC(=O)/C=C/c1cccs1)Nc1nc(-c2cccc(Br)c2)cs1	0	0	0	0	0	?
C(=NN1CCCCCC1)c1ccc2ccccc2n1	?	0	0	6.5µM	?	0
Cc1ccc(N2C(=O)c3cccc4c(N5CCN(C)CC5)ccc(c34)C2=O)c2cccnc12	0	0	0	?	11µM	0
COC(=O)c1cc2oc3ccccc3c2n1Cc1nc(-c2ccc(OC)cc2)oc1C	0	-	-	-	-	?
CC(O)CCC(=O)NNC(=S)Nc1ccccc1 (centres undefined)	0	0	?	0	0	?
CCOc1ccc(-c2nc(N)ncc2Oc2ccccc2Br)c(O)c1	0	?	0	?	23.1µM	0
Cn1c(CSc2nc3ccccc3n2C)nc2ccccc21	0	0	0	0	0	?
Cc1cccc(NC(=O)c2cc(NC(=O)C3CC=CCC3C(=O)O)ccc2N2CCOCC2)c1 (centres undefined)	0	0	0	0	0	0
CCc1ccc(NS(=O)(=O)c2ccc(OC)c(C)c2)cc1	0	?	0	0	0	18µM
O=C(Nc1ccc(OC(F)F)c(Cl)c1)c1cccc(OC(F)F)c1	?	0	0	?	?	18.4µM
Cc1cc(C)nc(NC(N)=NCCc2c[nH]c3ccccc23)n1	?	0	0	0	?	0
O=C(NCc1ccc(F)cc1)c1c(O)c2cccc3c2n(c1=O)CCC3	0	0	0	0	0	0
COc1cc(C(=O)N/N=C/C2CC=CCC2)cc(OC)c1OC (centres undefined)	0	3.66µM	?	?	?	0
CCCCOCCCNC(=O)C[C@@H]1C[C@@]2(C(=O)OCC)CCCC=C2N(Cc2cccc3ccccc23)C1=O	?	-	-	?	?	18µM
Cc1c(C=NCCOCc2ccccc2)cnn1C	0	0	0	0	0	0
CC(C)(C)NC(=O)CSc1nc2ccc(NC(=O)CSc3nnnn3Cc3ccccc3)cc2s1	0	0	0	0	16.4µM	0
COc1ccc(Cl)cc1NC(=O)CN(C)CC(=O)Nc1cc(OC)c(OC)c(OC)c1	4.6µM	?	?	12µM	8.2µM	0
Cc1cccc(NC(=O)C2CCN(S(=O)(=O)c3cccc4nsnc34)CC2)n1	0	0	0	0	0	0
O=C1c2ccccc2C(=O)N1CCc1csc(-c2cccc(Cl)c2)n1	0	?	0	0	0	?
CC[C@H](C)C1OC(=O)[C@@H](C)[C@@H](CC)NC(=O)[C@H](C)N(C)C(=O)C(C)(C)C(=O)C(C)NC(=O)[C@H](Cc2ccc(OC)cc2)N(C)C(=O)[C@H](C(C)C)N(C)C(=O)CNC(=O)[C@H](CC(C)C)N(C)C(=O)CNC1=O (some centres undefined)	0.21µM	-	-	0.26µM	0.18µM	0
COc1ccc2[nH]c(=O)c(CN(C(=O)NC3CCCCC3)C3CCCC3)cc2c1	0	?	0	0	0	15µM
Cc1ccc(Nc2nnc(-c3ccccc3N)o2)cc1C	0	0	0	0	0	?
CC(C)c1ccc(OCc2nc(-c3ccccn3)no2)c(Br)c1	0	15µM	0	0	0	0
SMILES	KB-3-1 tox	MCF10A rereplic	SW480 rerep	HT1080NT lethal	HT1080 IDH1KD tx	KB-V1 cytotox
Cc1ccc(C(CNC(=O)Nc2ccc(Cl)cc2)N2CCN(C)CC2)cc1 (centres undefined)	0	0	0	?	?	0
Cc1ccc2cccc(N=Cc3c(C)[nH]n(-c4ccccc4)c3=O)c2n1	0	0	7.3µM	0	?	13µM
CSc1nc(Nc2ccc(Cl)cc2)c(C#N)c(=O)[nH]1	5.2µM	0	0	0	0	5.2µM
COc1ccccc1C(=O)c1c(C)c(CCC#N)n2ccccc12	0	0	0	0	0	0
COc1ccc(C(=O)COC(=O)c2ccn(C)n2)cc1	0	0	0	0	0	0
CCOC(=O)[C@]12CCC=C1N(Cc1ccco1)C(=O)[C@H](CC(=O)NCc1ccc(OC)c(OC)c1)C2	0	-	-	0	0	0
N#CSCC(=O)c1cccc2ccccc12	?	18.4µM	?	?	?	0
CCCCC(=O)O[C@H]1CC[C@H]2[C@@H]3CCc4cc(O)ccc4[C@H]3CC[C@]12C	?	0	0	21µM	?	?
O=C(/C=C/c1ccccc1F)N1CCN(c2ccccn2)CC1	0	0	0	0	0	0
O=C(Nc1ccc(F)c(Cl)c1)C1CCCC1	0	?	5.8µM	0	0	0
O=C(CN(Cc1cccs1)C(=O)CSc1nnc(COc2ccccc2)o1)NC1CCCC1	0	10.3µM	?	0	0	0
CC1=C(C)CC(C(=O)Nc2cccc(Cl)c2)C(C(=O)O)C1 (centres undefined)	0	0	0	0	0	0
COc1ccc(C(=O)C(CO)Oc2ccccc2OC)cc1OC (centres undefined)	0	0	0	0	0	0
Cn1c(SC2=CS(=O)(=O)c3ccccc32)nc2ccccc21	0	?	?	18.4µM	?	0
O=C(CN1CCCC1)N1CCCc2c1c(=O)oc1ccc(OCc3ccccc3)cc21	0	0	?	?	?	18.4µM
Cc1ccc(C(=O)NC(=S)Nc2cc(C(F)(F)F)ccc2Cl)cc1	0	9.2µM	?	?	?	0
CCn1c(COc2ccc(C)cc2)nnc1SCC(=O)Nc1cc(OC)ccc1OC	0	0	0	0	0	?
COc1cccc(N2CCN(C(=O)c3[nH]c(C)c(C(C)=O)c3C)CC2)c1	6.31µM	?	7.08µM	7.08µM	5.62µM	5.62µM
COc1cccc(C(=O)NC(=S)NCc2ccco2)c1	0	0	0	0	0	0
C/C(=N\Nc1ncnc2sc(C)c(C)c12)c1ccccn1	?	?	?	0.92µM	0.52µM	?
Cc1ccccc1-c1cc(C(=O)Nc2sc(C)c(C)c2C(N)=O)c2ccccc2n1	0	0	0	?	?	16µM
Clc1ccc(-c2nc3ccncc3[nH]2)cc1	?	0	0	?	?	18.4µM
CC(=O)c1c(C)oc2ccc(NS(=O)(=O)c3ccc(C(C)C)cc3)cc12	21µM	-	-	-	-	?
COc1cccc(C(=O)Nc2cc(C)c3c(=O)oc4ccccc4c3n2)c1	0	0	0	0	0	0
O=c1[nH]cnc2c1sc1nc3c(c(-c4ccc(Cl)cc4)c12)CCC3	0	0	0	0	0	?

Source: PubChem BioAssay (National Center for Advancing Translational Sciences (NCATS))
